# About 2,000 (36%) of roughly 5,500 compounds were called active. Another 18% or so got no clear call; they are omitted. The list shows a part of the results. Values without a mark were called inactive. Cut-off read from the data, not from the text of the source: active = normalized growth mostly below about 0.91 (no sharp cut-off); inconclusive = no clear call, values can overlap the other calls; inactive = mostly above about 0.92.
# Test: chemical genetic growth profiling, strain panel (AID 1159580);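 note: tested at 20 µM; growth read once vehicle control cultures reached saturation at 30 °C; 1 = growth at the plate median or of vehicle wells; lower values mean less growth of the strain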
# Settings: S. cerevisiae deletion strains, growth OD
smiles,measurement,setting,value
CCCCC/C=C\C/C=C\C/C=C\C/C=C\CCCC(=O)O,normalized growth,"locus YAL013W, strain DEP1, hits give low values",0.987
same,normalized growth,"locus YAL021C, strain ccr4, hits give low values",0.986
same,normalized growth,"locus YAL026C, strain drs2, hits give low values",0.831 (active)
same,normalized growth,"locus YAL030W, strain snc1, hits give low values",0.978
same,normalized growth,"locus YBL061C, strain skt5, hits give low values",0.962
same,normalized growth,"locus YBR009C, strain hhf1, hits give low values",0.952
same,normalized growth,"locus YBR021W, strain FUR4, hits give low values",0.95
same,normalized growth,"locus YBR023C, strain chs3, hits give low values",0.963
same,normalized growth,"locus YBR171W, strain sec66, hits give low values",0.979
same,normalized growth,"locus YBR229C, strain ROT2, hits give low values",0.994
same,normalized growth,"locus YBR231C, strain swc5, hits give low values",0.975
same,normalized growth,"locus YBR279W, strain paf1, hits give low values",0.976
same,normalized growth,"locus YCL011C, strain gbp2, hits give low values",0.971
same,normalized growth,"locus YCL016C, strain dcc1, hits give low values",0.974
same,normalized growth,"locus YCL029C, strain bik1, hits give low values",0.986
same,normalized growth,"locus YCL061C, strain MRC1, hits give low values",0.975
same,normalized growth,"locus YCL069W, strain vba3, hits give low values",0.969
same,normalized growth,"locus YCR088W, strain abp1, hits give low values",0.975
same,normalized growth,"locus YDL005C, strain med2, hits give low values",0.984
same,normalized growth,"locus YDL035C, strain GPR1, hits give low values",0.953
same,normalized growth,"locus YDL040C, strain nat1, hits give low values",0.97
same,normalized growth,"locus YDL074C, strain BRE1, hits give low values",0.916
same,normalized growth,"locus YDL101C, strain DUN1, hits give low values",0.989
same,normalized growth,"locus YDL134C, strain PPH21, hits give low values",0.984
same,normalized growth,"locus YDL185W, strain tfp1, hits give low values",0.974
same,normalized growth,"locus YDL192W, strain arf1, hits give low values",0.965
same,normalized growth,"locus YDR001C, strain nth1, hits give low values",0.972
same,normalized growth,"locus YDR069C, strain doa4, hits give low values",0.993
same,normalized growth,"locus YDR101C, strain arx1, hits give low values",0.968
same,normalized growth,"locus YDR137W, strain rgp1, hits give low values",0.846 (active)
same,normalized growth,"locus YDR150W, strain NUM1, hits give low values",0.99
same,normalized growth,"locus YDR159W, strain sac3, hits give low values",0.926
same,normalized growth,"locus YDR162C, strain NBP2, hits give low values",0.967
same,normalized growth,"locus YDR195W, strain ref2",1.01
same,normalized growth,"locus YDR297W, strain sur2, hits give low values",0.972
same,normalized growth,"locus YDR318W, strain mcm21, hits give low values",0.957
same,normalized growth,"locus YDR334W, strain swr1, hits give low values",0.969
same,normalized growth,"locus YDR335W, strain msn5, hits give low values",0.971
same,normalized growth,"locus YDR388W, hits give low values",0.979
same,normalized growth,"locus YDR392W, strain spt3, hits give low values",0.474 (active)
same,normalized growth,"locus YDR502C, strain sam2, hits give low values",0.977
same,normalized growth,"locus YEL003W, strain gim4, hits give low values",0.975
same,normalized growth,"locus YEL037C, strain rad23, hits give low values",0.974
same,normalized growth,"locus YEL061C, strain CIN8 (second series), hits give low values",0.966
same,normalized growth,"locus YEL061C, strain CIN8, hits give low values",0.982
same,normalized growth,"locus YER015W, strain faa2, hits give low values",0.973
same,normalized growth,"locus YER016W, strain bim1, hits give low values",0.978
same,normalized growth,"locus YER110C, hits give low values",0.976
same,normalized growth,"locus YER111C, strain swi4, hits give low values",0.963
same,normalized growth,"locus YER155C, strain BEM2 (second series), hits give low values",0.746 (active)
same,normalized growth,"locus YER155C, strain BEM2, hits give low values",0.984
same,normalized growth,"locus YER167W, strain BCK2, hits give low values",0.945
same,normalized growth,"locus YFR010W, strain ubp6, hits give low values",0.974
same,normalized growth,"locus YGL078C, strain dbp3, hits give low values",0.951
same,normalized growth,"locus YGL086W, strain mad1, hits give low values",0.976
same,normalized growth,"locus YGL167C, strain pmr1, hits give low values",0.958
same,normalized growth,"locus YGL173C, strain kem1, hits give low values",0.96
same,normalized growth,"locus YGL227W, strain vid30, hits give low values",0.988
same,normalized growth,"locus YGL240W, strain doc1, hits give low values",0.963
same,normalized growth,"locus YGL248W, strain PDE1, hits give low values",0.985
same,normalized growth,"locus YGL253W, strain hxk2, hits give low values",0.974
same,normalized growth,"locus YGR078C, strain PAC10, hits give low values",0.945
same,normalized growth,"locus YGR135W, strain pre9, hits give low values",0.971
same,normalized growth,"locus YGR229C, strain SMI1, hits give low values",0.877
same,normalized growth,"locus YGR252W, strain gcn5, hits give low values",1.01
same,normalized growth,"locus YHR013C, strain ard1, hits give low values",0.855
same,normalized growth,"locus YHR027C, strain rpn1, hits give low values",0.981
same,normalized growth,"locus YHR030C, strain SLT2, hits give low values",0.97
same,normalized growth,"locus YHR079C, strain IRE1 (second series), hits give low values",0.967
same,normalized growth,"locus YHR094C, strain hxt1, hits give low values",0.947
same,normalized growth,"locus YHR129C, strain ARP1, hits give low values",0.992
same,normalized growth,"locus YHR142W, strain chs7, hits give low values",0.931
same,normalized growth,"locus YHR200W, strain rpn10, hits give low values",0.987
same,normalized growth,"locus YIL066C, strain RNR3, hits give low values",0.977
same,normalized growth,"locus YIL073C, strain SPO22, hits give low values",0.862
same,normalized growth,"locus YIR030C, strain dcg1, hits give low values",0.985
same,normalized growth,"locus YJL092W, strain hpr5, hits give low values",0.978
same,normalized growth,"locus YJL095W, strain BCK1 (second series), hits give low values",0.972
same,normalized growth,"locus YJL095W, strain BCK1, hits give low values",0.92
same,normalized growth,"locus YJL115W, strain asf1, hits give low values",0.97
same,normalized growth,"locus YJL129C, strain trk1, hits give low values",0.929
same,normalized growth,"locus YJL134W, strain LCB3, hits give low values",1.02
same,normalized growth,"locus YJL154C, strain vps35, hits give low values",0.979
same,normalized growth,"locus YJL164C, strain tpk1, hits give low values",0.97
same,normalized growth,"locus YJL166W, strain qcr8, hits give low values",0.959
same,normalized growth,"locus YJL168C, strain set2, hits give low values",0.986
same,normalized growth,"locus YJL187C, strain SWE1 (second series), hits give low values",0.983
same,normalized growth,"locus YJL187C, strain SWE1, hits give low values",0.978
